{"source": "paper PMC7819943", "about": "“Rice protein-binding microarrays: a tool to detect cis-acting elements near promoter regions in rice”", "note": "The full ranking holds about 39,000 sequences; the median of “fluorescence intensity (a.u.)” is about 4,300, and the highest 2% start at about 39,000. The sample as a whole holds a higher share of the highest values than the screen did.", "data": [{"biological_target": "T1, OsSMF1 (Oryza sativa, UniProt Q6ZLB0 1-436)", "T1 sequence": "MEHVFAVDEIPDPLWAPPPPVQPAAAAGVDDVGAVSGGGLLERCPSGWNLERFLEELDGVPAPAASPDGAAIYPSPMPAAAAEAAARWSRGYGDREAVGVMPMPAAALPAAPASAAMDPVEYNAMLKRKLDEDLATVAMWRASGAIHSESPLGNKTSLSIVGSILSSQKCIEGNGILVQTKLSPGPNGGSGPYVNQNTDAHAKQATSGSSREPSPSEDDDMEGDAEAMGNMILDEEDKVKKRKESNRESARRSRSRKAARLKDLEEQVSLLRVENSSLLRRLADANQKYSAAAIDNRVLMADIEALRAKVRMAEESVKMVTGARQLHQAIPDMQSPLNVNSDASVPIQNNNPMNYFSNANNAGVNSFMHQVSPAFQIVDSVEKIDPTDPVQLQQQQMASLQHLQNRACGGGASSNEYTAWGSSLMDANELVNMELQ", "experiment": "protein-binding microarray (RPBM); PBS, 2% BSA, 51.3 ng/ul salmon testes DNA, 50 uM zinc acetate, 200 nM TF, 25 C, 1 h; high values mean tight binding", "settings": "protein: recombinant; tags: N-terminal polyhistidine and DsRed monomer fusion (pET32a); chain copies: 2; label: CyDye5-dUTP incorporated in the synthesized complementary strand; 3' TTTTT single-stranded linker to array surface; dsDNA, one strand shown", "method_in_brief": "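The binding signal for each feature is its fluorescence intensity in arbitrary units. An Axon 4000B scanner was used to read a custom Agilent array that had been made double-stranded with Cy5-dUTP primer extension, blocked with 2% BSA, incubated at 25 °C for 1 h with 200 nM protein in PBS, 2% BSA, salmon testes DNA and 50 µM zinc acetate, and washed. The protein was an N-terminal polyhistidine–DsRed transcription factor fusion from E. coli BL21-CodonPlus, purified on Ni–NTA.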", "values": [{"sequence": "TATGTACCTTTTCCACAGAACCCTCTACTGTGCCAGGTCACGGAGTCACCTAGTGCAG", "binding signal": "15600 fluorescence intensity (a.u.)"}, {"sequence": "GACCCAGCAAGCAAGAGCGTCTAGTCACCTCAACCACGAACGGAGTCACCTAGTGCAG", "binding signal": "6180 fluorescence intensity (a.u.)"}, {"sequence": "GACATGAATTTTCCATCATATATTCATGCGGTTCATTATGCGGAGTCACCTAGTGCAG", "binding signal": "4430 fluorescence intensity (a.u.)"}, {"sequence": "GTGTCTGCCTCCGCGTCCGCTTCGTCACGGCGGTGTCGGTCGGAGTCACCTAGTGCAG", "binding signal": "5900 fluorescence intensity (a.u.)"}, {"sequence": "GATCTGACCTCCTCAGCCTCCTTCCCCAACTGTTCCACGCCGGAGTCACCTAGTGCAG", "binding signal": "44800 fluorescence intensity (a.u.)"}, {"sequence": "GAAACTCTAAATCTGCCATTACCCCAAGTACATCATTAGTCGGAGTCACCTAGTGCAG", "binding signal": "3310 fluorescence intensity (a.u.)"}, {"sequence": "GTTTTCGCTTGTACTTCACAGGCTGATCACGGTCAGTACTCGGAGTCACCTAGTGCAG", "binding signal": "48700 fluorescence intensity (a.u.)"}, {"sequence": "CCGTATACATAGCTAGCTGTCTGTGATGCATGCATGGTCACGGAGTCACCTAGTGCAG", "binding signal": "44200 fluorescence intensity (a.u.)"}, {"sequence": "GGTATTGCTGTATTTATTTTGGTGTGGTTGAGAGTCTAGTCGGAGTCACCTAGTGCAG", "binding signal": "4096 fluorescence intensity (a.u.)"}, {"sequence": "TATGAAAGTTTTCGATGTGATGTAATGTGATGGAAAGTTACGGAGTCACCTAGTGCAG", "binding signal": "3140 fluorescence intensity (a.u.)"}, {"sequence": "GCGAGCTGTGCCGTTCTTGATCACCGAGGCGATGGCGGCGCGGAGTCACCTAGTGCAG", "binding signal": "39200 fluorescence intensity (a.u.)"}, {"sequence": "TAAACAGGGCCCTACTGTCATCACGTCGATGTTGAGTTTACGGAGTCACCTAGTGCAG", "binding signal": "4070 fluorescence intensity (a.u.)"}, {"sequence": "AACCCGGCGTTGGTGAGCTGTTCCATTGTGTCTATAGGCACGGAGTCACCTAGTGCAG", "binding signal": "3210 fluorescence intensity (a.u.)"}, {"sequence": "CCCTGGGTGGTTTTGGAGGTGGTTTTGGTTGACGTGGCGCCGGAGTCACCTAGTGCAG", "binding signal": "21400 fluorescence intensity (a.u.)"}, {"sequence": "TTTCAACAGATATTTTATTGTGACGTTGCAATTACTAAAACGGAGTCACCTAGTGCAG", "binding signal": "4950 fluorescence intensity (a.u.)"}, {"sequence": "GCCCAGCGTGCACGGCGCGACGGACTCGCGCGGCACTAGCCGGAGTCACCTAGTGCAG", "binding signal": "5790 fluorescence intensity (a.u.)"}, {"sequence": "GCCGAAACGCGAAGTGACAGTGACAAGGGAAGGACGGCCCCGGAGTCACCTAGTGCAG", "binding signal": "3220 fluorescence intensity (a.u.)"}, {"sequence": "TGGTGTGTAATTTGTGCAAATTCTAAGCAAATGCAAATTGCGGAGTCACCTAGTGCAG", "binding signal": "17200 fluorescence intensity (a.u.)"}, {"sequence": "GGAGGCGGCGGCGACGAGGAGGGGCGTGGGCGGCGGCGGCCGGAGTCACCTAGTGCAG", "binding signal": "3660 fluorescence intensity (a.u.)"}, {"sequence": "AAATTGCCACGTAAGTGCCATGTCATATGAAGACCGAGTCCGGAGTCACCTAGTGCAG", "binding signal": "17800 fluorescence intensity (a.u.)"}, {"sequence": "GGCAGCGACCACGACACGTCGTTGTTCCCTCTGCTCCCGCCGGAGTCACCTAGTGCAG", "binding signal": "6470 fluorescence intensity (a.u.)"}, {"sequence": "GCCGGCGTCGCCGTCGGGGATGCACCTCGGCGCGTCCGTCCGGAGTCACCTAGTGCAG", "binding signal": "3550 fluorescence intensity (a.u.)"}, {"sequence": "TGTGTCATGGCTGATGTCAGCTCAGCATATATATATTCAGCGGAGTCACCTAGTGCAG", "binding signal": "14900 fluorescence intensity (a.u.)"}, {"sequence": "GATATATATACGCGTTCATCAGCGTACGTTCTTATAGCTACGGAGTCACCTAGTGCAG", "binding signal": "40100 fluorescence intensity (a.u.)"}, {"sequence": "TAGTCCAATCCATCGTGTTTCCACGTGGCGACCCAACCCCCGGAGTCACCTAGTGCAG", "binding signal": "40000 fluorescence intensity (a.u.)"}, {"sequence": "AGAAATTGAATTGCTTGCTACAGAGAAGCTAGAAGAGTTTCGGAGTCACCTAGTGCAG", "binding signal": "64800 fluorescence intensity (a.u.)"}, {"sequence": "GAAAGTGGACGCGCGCGGTCTGGCGTCACCTGGGCCGAAACGGAGTCACCTAGTGCAG", "binding signal": "3320 fluorescence intensity (a.u.)"}, {"sequence": "CCAAACCCCACGCACGCCGCGTCGCCGCCTCCTCCTCTCCCGGAGTCACCTAGTGCAG", "binding signal": "3670 fluorescence intensity (a.u.)"}, {"sequence": "ATATTATATTAAATTTGTAGTTTTACGATAATATGGTAAACGGAGTCACCTAGTGCAG", "binding signal": "25400 fluorescence intensity (a.u.)"}, {"sequence": "TGGAGGAGGAGGAGGGGAGACCACCGGAGGTAGGCGAATCCGGAGTCACCTAGTGCAG", "binding signal": "3140 fluorescence intensity (a.u.)"}, {"sequence": "CCACGCTAAAATTGGAAGTTTGACTAAAATTAGAAGTTTACGGAGTCACCTAGTGCAG", "binding signal": "60200 fluorescence intensity (a.u.)"}, {"sequence": "GATGGTAGGTATGCATATGACGCATATCCTACCTGACGGACGGAGTCACCTAGTGCAG", "binding signal": "3450 fluorescence intensity (a.u.)"}, {"sequence": "TGAATCTATACACTCTTCTATTCAGATTCGTTGTACTATGCGGAGTCACCTAGTGCAG", "binding signal": "3870 fluorescence intensity (a.u.)"}, {"sequence": "ACATTTATTGCATCATTACATTCTGAAGTAATTTCAACATCGGAGTCACCTAGTGCAG", "binding signal": "3470 fluorescence intensity (a.u.)"}, {"sequence": "CCTCTGGCATCCATTATTGAGTTTATTAATCCTCCATCCTCGGAGTCACCTAGTGCAG", "binding signal": "26300 fluorescence intensity (a.u.)"}, {"sequence": "ATACAGTAAATATTTGCTAATGACGGATTAATTAGGCTTACGGAGTCACCTAGTGCAG", "binding signal": "3790 fluorescence intensity (a.u.)"}, {"sequence": "TGATAATAATTATTTCTTGGTCTTTAAATTAAGGGTGATTCGGAGTCACCTAGTGCAG", "binding signal": "14800 fluorescence intensity (a.u.)"}, {"sequence": "AGATGGGAAATAAAGGGTGGTGACATGGCACACTGACATGCGGAGTCACCTAGTGCAG", "binding signal": "10800 fluorescence intensity (a.u.)"}, {"sequence": "AGCACACATACTAGTACTATATGACAAGTCCACGGAGAGCCGGAGTCACCTAGTGCAG", "binding signal": "3760 fluorescence intensity (a.u.)"}, {"sequence": "CCAAACTAATTAAGACAGCCAACTCACCTCCATCATATAACGGAGTCACCTAGTGCAG", "binding signal": "65500 fluorescence intensity (a.u.)"}, {"sequence": "CATGCGATACTACCCCAACGGCCTCGACGACGGCTGCGCCCGGAGTCACCTAGTGCAG", "binding signal": "26900 fluorescence intensity (a.u.)"}, {"sequence": "CCCGCGCCGCGGCGGATCGATGGAGCTGTTCGAGCGCGCGCGGAGTCACCTAGTGCAG", "binding signal": "3160 fluorescence intensity (a.u.)"}]}]}
